The results in this text go back to PubChem BioAssay.

A number with no mark means an inactive call. For some of these results: Results with a measured potency or affinity are listed apart. Active and inactive are the calls of the source. Unless noted, no rule for the calls is given here.

Assay [1] can be described thus: antimalarial activity against Dd2 strain (AID 2302;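 active = growth inhibition above 50% at the single 2 µM test dose, taken to imply half-maximal potency below 2 µM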;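 also: 0% = DMSO untreated growth and 100% = chloroquine plus artemisinin killed control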). Conditions: P. falciparum Dd2 in RBCs, LDH growth readout, 72 h; at 2 µM; active compounds read high.
The nature of assay [2]: HepG2 cytotoxicity, primary screen, cytotoxicity control for P. falciparum antimalarial project, cell-based, ATP luminescence (AID 2303;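 active = inhibition above 50%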;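 also: 0% = DMSO wells and 100% = digitonin-killed cells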). The following applies: HepG2 viability, 24-48 h, at 10 µM, active compounds read high.
The target of assay [3] is L-lactate dehydrogenase (Plasmodium falciparum (isolate CDC / Honduras)) (UniProt Q27743). The assay can be described thus: PfLDH activity inhibition – cell lysate, 3D7 strain, counter-screen for P. falciparum growth inhibition project (AID 2304).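 Also: 0% = vehicle and 100% = reference inhibitor.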 The following applies: P. falciparum 3D7 crude extract, LDH APAD/NBT absorbance; at 2 µM; active compounds read high.
The nature of assay [4]: inhibition of 3D7 malaria parasite growth – strain 3D7 (AID 2306).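 Also: 0% = DMSO wells and 100% = chloroquine plus artemisinin control wells.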 The following applies: P. falciparum 3D7 erythrocytic growth, LDH absorbance, 72 h; at 2 µM; active compounds read high.
Assay [5] deals with Calcium-dependent protein kinase 1 (Plasmodium falciparum (isolate 3D7)) (UniProt P62344). The assay can be described thus: PfCDPK1 kinase inhibitors, biochemical, TCAMS library (AID 1159585; cut-off not given, nearly all actives have IC50 up to about 0.98 µM;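 also: inhibitors leave more ATP so luminescence rises with inhibition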). The following applies: recombinant PfCDPK1, Kinase-Glo ATP depletion luminescence. A general note: Kinase-Glo reads ATP consumption through a luciferase reaction.
The target in assay [6] is Plasmodium falciparum protein kinase 6 (PK6, PF3D7_1337100) (UniProt Q8IDW1). The assay can be described thus: PfPK6 kinase inhibitors, biochemical, TCAMS library (AID 1159586). The following applies: recombinant PfPK6, Kinase-Glo ATP depletion luminescence.
In assay [7] the target is Protein kinase 7 (PK7), Plasmodium falciparum 3D7 (PF3D7_0213400) (UniProt Q7YTF7). Nature of the assay: inhibition of Plasmodium PK7 catalytic activity – biochemical, TCAMS antimalarial set, Kinase-Glo luminescence (AID 1159587). The following applies: recombinant PfPK7, Kinase-Glo ATP depletion luminescence.
The target in assay [8] is Calcium-dependent protein kinase 4 (Plasmodium falciparum (isolate 3D7)) (UniProt Q8IBS5). Nature of the assay: PfCDPK4 kinase inhibitors, biochemical, TCAMS library (AID 1159588; cut-off not given, nearly all actives have IC50 up to about 0.91 µM). Conditions: recombinant PfCDPK4, Kinase-Glo ATP depletion luminescence.
Calcium-dependent protein kinase 4 (Plasmodium falciparum (isolate 3D7)), sequence (Q8IBS5 whole entry, looked up): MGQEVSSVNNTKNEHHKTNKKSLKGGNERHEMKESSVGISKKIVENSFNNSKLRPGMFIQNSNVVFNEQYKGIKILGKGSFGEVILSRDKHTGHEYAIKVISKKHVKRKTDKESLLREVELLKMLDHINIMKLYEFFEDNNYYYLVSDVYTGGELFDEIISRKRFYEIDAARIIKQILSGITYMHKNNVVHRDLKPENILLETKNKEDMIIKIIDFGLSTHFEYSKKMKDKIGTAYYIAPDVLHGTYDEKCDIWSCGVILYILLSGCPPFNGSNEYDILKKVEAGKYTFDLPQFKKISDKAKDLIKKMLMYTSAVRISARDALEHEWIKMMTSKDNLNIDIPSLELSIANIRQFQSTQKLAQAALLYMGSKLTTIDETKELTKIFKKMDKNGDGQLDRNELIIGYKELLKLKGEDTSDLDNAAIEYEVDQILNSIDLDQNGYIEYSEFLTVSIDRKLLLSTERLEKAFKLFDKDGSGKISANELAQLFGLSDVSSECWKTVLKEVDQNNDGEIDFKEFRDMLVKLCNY

Plasmodium falciparum protein kinase 6 (PK6, PF3D7_1337100), sequence (Q8IDW1 1-305): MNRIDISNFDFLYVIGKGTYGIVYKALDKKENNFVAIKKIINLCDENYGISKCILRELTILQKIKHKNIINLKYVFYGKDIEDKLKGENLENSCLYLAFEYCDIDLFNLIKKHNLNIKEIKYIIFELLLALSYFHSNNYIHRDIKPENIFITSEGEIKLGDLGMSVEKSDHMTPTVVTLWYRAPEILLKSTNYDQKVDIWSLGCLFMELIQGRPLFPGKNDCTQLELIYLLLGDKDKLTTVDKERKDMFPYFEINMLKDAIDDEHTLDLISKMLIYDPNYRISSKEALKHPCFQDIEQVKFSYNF
L-lactate dehydrogenase (Plasmodium falciparum (isolate CDC / Honduras)), sequence (Q27743 whole entry, looked up): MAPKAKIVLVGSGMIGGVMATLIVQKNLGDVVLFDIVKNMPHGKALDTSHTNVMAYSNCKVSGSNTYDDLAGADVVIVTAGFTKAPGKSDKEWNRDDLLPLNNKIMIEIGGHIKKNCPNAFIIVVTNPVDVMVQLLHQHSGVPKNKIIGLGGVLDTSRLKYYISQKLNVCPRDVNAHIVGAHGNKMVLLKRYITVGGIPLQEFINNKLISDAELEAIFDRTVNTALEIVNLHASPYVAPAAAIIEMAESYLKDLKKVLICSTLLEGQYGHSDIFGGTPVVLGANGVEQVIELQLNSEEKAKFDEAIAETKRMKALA
Calcium-dependent protein kinase 1 (Plasmodium falciparum (isolate 3D7)), sequence (P62344 whole entry, looked up): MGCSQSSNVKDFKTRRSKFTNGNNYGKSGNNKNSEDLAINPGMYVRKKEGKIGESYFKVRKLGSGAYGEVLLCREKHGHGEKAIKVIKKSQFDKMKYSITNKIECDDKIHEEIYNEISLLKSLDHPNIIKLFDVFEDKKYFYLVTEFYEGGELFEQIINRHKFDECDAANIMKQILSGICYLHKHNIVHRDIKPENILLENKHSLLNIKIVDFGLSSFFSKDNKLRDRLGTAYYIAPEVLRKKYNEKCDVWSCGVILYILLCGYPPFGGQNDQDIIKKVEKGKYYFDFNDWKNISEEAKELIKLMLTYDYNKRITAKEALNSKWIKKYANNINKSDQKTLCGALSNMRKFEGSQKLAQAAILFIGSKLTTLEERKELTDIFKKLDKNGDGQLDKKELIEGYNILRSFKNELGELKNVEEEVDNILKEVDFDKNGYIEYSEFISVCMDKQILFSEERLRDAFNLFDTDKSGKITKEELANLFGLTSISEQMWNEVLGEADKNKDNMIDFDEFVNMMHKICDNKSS
Protein kinase 7 (PK7), Plasmodium falciparum 3D7 (PF3D7_0213400), sequence (Q7YTF7 1-343): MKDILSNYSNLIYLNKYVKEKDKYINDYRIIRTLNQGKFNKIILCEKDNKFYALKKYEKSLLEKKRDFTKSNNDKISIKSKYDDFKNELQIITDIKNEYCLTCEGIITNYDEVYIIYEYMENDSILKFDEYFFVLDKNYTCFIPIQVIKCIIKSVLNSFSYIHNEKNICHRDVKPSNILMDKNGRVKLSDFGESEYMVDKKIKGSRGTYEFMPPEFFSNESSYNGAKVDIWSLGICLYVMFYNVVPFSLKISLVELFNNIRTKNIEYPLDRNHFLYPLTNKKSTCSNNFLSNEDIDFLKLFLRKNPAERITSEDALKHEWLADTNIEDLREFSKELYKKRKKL

For `O=c1ccc(-c2nc3cc(Cl)c(Cl)cc3n2Cc2ccc(Cl)cc2Cl)c[nH]1`, the growth inhibition was 67% (active) in assay [1] and 88% (active) in assay [4]. Besides, the inhibition in assay [2] and in assay [3] was -8% in each case. Also, the result in assay [5], in assay [6], in assay [7] and in assay [8] was inactive.

As to `CC(=O)c1c[nH]c2ccc(/C=C/C(=O)NC3CCC(CCN4CCc5ccc(C#N)cc5CC4)CC3)cc12` (stereo not given), the growth inhibition in assay [1] is 98% (active); in assay [4], 101% (active). The results for the inhibition in assay [2] and in assay [3] were 11% and 9%, respectively. Besides, the outcome in assay [5], in assay [6], in assay [7] and in assay [8] was inactive.

In the case of `O=C1c2ccc([N+](=O)[O-])cc2C(=O)N1c1ccc2[nH]ncc2c1`, the growth inhibition in assay [1] is -1%; in assay [4], 87% (active). Moreover, the inhibition was 11% in assay [2] and -1% in assay [3]. Also, the outcome in assay [5], in assay [6], in assay [7] and in assay [8] was inactive.

For the molecule `COc1ccc(CNC2Cc3ccccc3C2)cc1-c1cccc(S(=O)(=O)NCCN2CCCC2)c1`, the growth inhibition in assay [1] was 61% (active); in assay [4], 98% (active). In addition, the inhibition in assay [2] is 48%; in assay [3], -3%. The result in assay [5], in assay [6], in assay [7] and in assay [8] was inactive.

Take `Cc1cccc2[nH]c(-c3cccc(-c4ccc(NC(=O)c5cnn6cccnc56)cc4)c3)nc12`: the growth inhibition in assay [1] was 73% (active); in assay [4], 101% (active). The inhibition was 99% (active) in assay [2] and -1% in assay [3]. Further, the outcome in assay [5], in assay [6], in assay [7] and in assay [8] was inactive.

On to `Cn1c(N)c(N=O)c(=O)[nH]c1=O`, for which the growth inhibition in assay [1] was 82% (active); in assay [4], 97% (active). The inhibition in assay [2] was 58% (active); in assay [3] it was 0%. The result in assay [5], in assay [6], in assay [7] and in assay [8] was inactive.

Regarding `CC(C)(C)c1ccc2oc(=O)n(C3CCN(C(=O)c4ccc([N+](=O)[O-])o4)CC3)c2c1`, the values for the growth inhibition in assay [1] and in assay [4] were 87% (active) and 94% (active), respectively. Further, the figures for the inhibition in assay [2] and in assay [3] were -8% and -2%, respectively. Moreover, the result in assay [5], in assay [6], in assay [7] and in assay [8] was inactive.

Take `COc1ccc(CCN(C)CCCCc2ccc(NC(=O)c3cccc4c(=O)c5cc(F)ccc5sc34)cc2)cc1OC`: the results for the growth inhibition in assay [1] and in assay [4] were 49% and 96% (active), respectively. The inhibition was 98% (active) in assay [2] and 0% in assay [3]. Besides, the outcome in assay [5], in assay [6], in assay [7] and in assay [8] was inactive.

For `Cc1cc2ncn(-c3nccc(NCc4ccc(F)cc4)n3)c2cc1C`, the growth inhibition in assay [1] was 83% (active); in assay [4] it was 98% (active). Besides, the values for the inhibition in assay [2] and in assay [3] were 10% and -2%, respectively. The outcome in assay [5], in assay [6], in assay [7] and in assay [8] was inactive.

As for `CN1CCC(NCc2ccc(S(=O)(=O)Nc3ccc(Oc4cccc(Cl)c4)cc3)cc2)CC1`, the growth inhibition in assay [1] was 5%; in assay [4] it was 99% (active). Further, the inhibition in assay [2] is 47%; in assay [3] it was 0%. The result in assay [5], in assay [6], in assay [7] and in assay [8] was inactive.

On to `O=C(C1COc2ccccc2O1)N(CCCn1ccnc1)Cc1csc(-c2ccc(CNCc3ccccc3)cc2)n1` (stereo not given), for which the growth inhibition is 18% in assay [1] and 100% (active) in assay [4]. The inhibition was 15% in assay [2] and -1% in assay [3]. Also, the outcome in assay [5], in assay [6], in assay [7] and in assay [8] was inactive.

`CC(C)N(CCOc1ccc2c(c1)N(C(=O)Nc1cc(Br)cc(C(F)(F)F)c1)CC2)C(C)C`: the results for the growth inhibition in assay [1] and in assay [4] were 100% (active) and 101% (active), respectively. Also, the inhibition was 8% in assay [2] and 5% in assay [3]. Further, the outcome in assay [5], in assay [6], in assay [7] and in assay [8] was inactive.

As to `CCCCCCn1c(Sc2ccc(C#N)c([N+](=O)[O-])c2)nnc1-c1ccc(Cl)cc1`, the figures for the growth inhibition in assay [1] and in assay [4] were 48% and 93% (active), respectively. The figures for the inhibition in assay [2] and in assay [3] were 23% and 0%, respectively. The outcome in assay [5], in assay [6], in assay [7] and in assay [8] was inactive.

On to `Cc1cc(N2CCCC2)nc(Nc2ccc(NC(=O)c3ccccc3)cc2)n1`, for which the growth inhibition in assay [1] was 65% (active); in assay [4] it was 100% (active). Also, the inhibition in assay [2] is 26%; in assay [3], -3%. In addition, the outcome in assay [5], in assay [6], in assay [7] and in assay [8] was inactive.

On to `CC(=O)c1ccc(-c2ccc(C(=O)NCCCCN3CCC(c4ccc5c(c4OCC(N)=O)CCCC5)CC3)cc2)s1`, for which the growth inhibition in assay [1] was 4%; in assay [4] it was 90% (active). The values for the inhibition in assay [2] and in assay [3] were 26% and -4%, respectively. Further, the result in assay [5], in assay [6], in assay [7] and in assay [8] was inactive.

`NCc1ccc(CNCc2ccc(-c3ccc(-c4nc5ccc(F)cc5[nH]4)cc3)cc2)cc1`: the growth inhibition in assay [1] is 99% (active); in assay [4], 100% (active). Moreover, the inhibition in assay [2] was 12%; in assay [3], -3%. For the same molecule, the outcome in assay [5], in assay [6], in assay [7] and in assay [8] was inactive.

Consider `O=C(NCC1CCN(CCN2CCc3ccc4c(c3C2)OCO4)CC1)c1ccc(-c2ccc(C(F)(F)F)cc2)cc1`, for which the values for the growth inhibition in assay [1] and in assay [4] were 34% and 93% (active), respectively. Also, the figures for the inhibition in assay [2] and in assay [3] were 66% (active) and -5%, respectively. The result in assay [5], in assay [6], in assay [7] and in assay [8] was inactive.

For the molecule `COc1ccc(CNC2CCN(C)CC2)cc1-c1ccc(S(=O)(=O)NCc2ccccc2)c(F)c1`, the results for the growth inhibition in assay [1] and in assay [4] were 97% (active) and 101% (active), respectively. In addition, the inhibition was 53% (active) in assay [2] and 4% in assay [3]. In addition, the result in assay [5], in assay [6], in assay [7] and in assay [8] was inactive.

As to `O=C1CCCN1CCCNCc1ccc(-c2ccc(-c3nc4ccc(F)cc4[nH]3)cc2)cc1`, the growth inhibition is 99% (active) in assay [1] and 100% (active) in assay [4]. The inhibition in assay [2] is 16%; in assay [3], -3%. Also, the result in assay [5], in assay [6], in assay [7] and in assay [8] was inactive.

With `CNc1nc(Nc2ccccc2C)nc2ccccc12`, the growth inhibition in assay [1] was 81% (active); in assay [4] it was 101% (active). Besides, the results for the inhibition in assay [2] and in assay [3] were 17% and -1%, respectively. For the same molecule, the outcome in assay [5], in assay [6], in assay [7] and in assay [8] was inactive.

As usually defined, the inhibition is the drop in the measured response relative to a control, in per cent.
